In the library only some 21% were active in any assay of this set; here they are far more common.
Pf growth 96h – inhibits malaria parasite growth, 96 h | Potency, µM (series often up to 28.7 µM), for the others: at the top dose activity change, negative = inhibition, actives largely listed as inhibitors | AID 504834 | 320,000 compounds, 6.9% hits | P. falciparum luciferase reporter growth, 96 h; further: potency means the concentration at half of the fitted maximal effect; on the % scale 0 is the no-effect control and ±100 the full control effect
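Two parasite generations (96 h, 37 C, 5% CO2) of compound exposure in infected erythrocytes (0.05% parasitemia, 2% hematocrit). Luciferase-reporter P. falciparum; decreased luminescence indicates inhibited growth, aimed at apicoplast-acting delayed death.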
SARS PLpro yeast – SARS-CoV PLP inhibition in yeast. S. cerevisiae expressing SARS-CoV PLpro, growth rescue. AID 485353. 330,000 compounds, 0.19% hits. Potency, µM (series often up to 32.9 µM), for inactives: at the highest dose activity, positive = growth rescue, actives largely listed as activators; calls by dose curve; further: potency means the concentration at half of the fitted maximal effect; 0% is about no effect; nearly all actives have a fitted effect of over 55% in size
Pf growth 48h – P. falciparum growth inhibition at 48 hours (one generation); P. falciparum luciferase growth in erythrocytes, 48 h; Potency, µM (top dose mostly 28.7 µM), for the others: at the highest dose activity change, negative = inhibition, hits mostly inhibitors; 310,000 compounds, 5.9% hits; AID 504832; further: potency means the concentration at half of the fitted maximal effect; on the % scale 0 is the no-effect control and ±100 the full control effect
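A one-generation exposure of luciferase-tagged malaria parasites in RPMI 1640/Albumax erythrocyte culture, 37 C and 5% CO2. Inhibition is inferred from decreased luminescence after adding detection reagent.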
Cycloheximide cs – affects cycloheximide protein synthesis inhibition readout, counter-screen; cell reporter, cycloheximide protein synthesis inhibition counterscreen; max response, %; 300,000 compounds, 12% hits; in the data active means max response mostly above about 13%, no sharp cut-off; inactive means mostly below about 14%; further: read at 38.3 µM for the half of the compounds with a filed dose; 0% is about no effect
Shiga toxin inh – blocks Shiga toxin action in Vero cells; Vero cells, Shiga toxin protein synthesis inhibition reporter; inhibition, % at 38.7 µM; 290,000 compounds, 9.2% hits; AID 2315; in the data active means inhibition mostly above about 28%, no sharp cut-off; inactive means mostly below about 43%; further: 0% is about no effect
NS1 function inh – blocks influenza NS1 protein function. 270,000 compounds, 0.4% hits. Potency, µM (highest dose often 46.1 µM), inactives show at the highest dose activity, positive = more growth; calls by dose curve; further: potency means the concentration at half of the fitted maximal effect; actives are rising curves; nearly all actives have a fitted effect of over 50% in size
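OD600 was taken as the measure of yeast growth restored by compound in an NS1-expressing S. cerevisiae strain. Cells had been washed out of glucose medium and diluted 1:100 into galactose -URA medium, pH 6.0.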
* marks the source's active call; other numbers are inactive results; i = inactive; ? = inconclusive; · = no result shown; [ ] = dose if it differs, or a comment. Unless noted, the call rests on the fitted dose curve; in most records, active means well fitted inhibition curve with a large enough effect; inconclusive means small, poorly fitted or top-dose-only effect, or another doubt; inactive means no such curve, though single readings can be large or run the other way.

SMILES | Pf growth 96h | SARS PLpro yeast | Pf growth 48h | Cycloheximide cs | Shiga toxin inh | NS1 function inh
Cc1ccc(CNC(=O)c2ccc[nH]2)cc1 | 24% | -2% | 9% | -4 | 20 | 2%
CCOC(=O)CCn1nc(-c2ccccc2)cc1N | 28% | 5% | 12% | 35* | 39* | 4%
CCN(Cc1ccccc1)C(=O)COC(=O)c1cc(S(=O)(=O)Nc2ccccc2OC)ccc1O | · | 2% | · | · | · | ·
COc1cccc(CC2(CO)CCCN(CC3=Cc4cc(Cl)ccc4OC3)C2)c1 (stereo not given) | ? | -1% | ? | -2 | 9 | -32%
Cc1cc(C)c(S(=O)(=O)N2CCCCC2C(=O)O)c(C)c1 (stereo not given) | 18% | 0% | -2% | 0 | -22 | 0%
CSc1ccc(NC(=O)N2CC=C(n3c(=O)[nH]c4ccccc43)CC2)cc1 | ? | 21% | ? | -1 | -17 | -18%
NCC(=O)Nc1ccc(Cl)cc1C(=O)c1ccc[nH]1 | 5.2µM* | 0% | ? | -2 | -7 | 0%
CCC(=O)N/N=C/c1ccc(-c2ccc(Cl)cc2)o1 | ? | -2% | 51% | 34* | 67* | -3%
COC(=O)C1=C[C@@H](C(=O)OC)[C@@H]2C3=C(C(=O)C2(C)C)[C@H](C)n2c(=O)n(C)c(=O)n2[C@@H]3C1 | · | · | · | 12 | 28 | ·
CC1CCCN(CCC(=O)Nc2ccc3c(c2)CCC3)C1 (stereo not given) | 2% | -18% | 15% | -3 | -2 | -4%
C=CCN(CC=C)CCOc1ccc(C)cc1[N+](=O)[O-] | ? | 0% | 15% | 26* | 71* | 1%
CC(NC(=S)NC1CCCCC1)C(c1cccs1)N1CCOCC1 (stereo not given) | 8.3µM* | -2% | ? | -3 | -3 | -9%
CCOC(=O)c1cccnc1NC(=O)c1ccccc1 | 17% | 15% | 27% | -2 | -2 | -5%
O=C(COC(=O)c1cn(-c2ccccc2)nc1-c1cccnc1)NC1CC1 | -6% | 1% | 0% | -3 | 1 | ·
COC(=O)C(NNc1ccccc1C)(NC(=O)c1ccc(F)cc1)C(F)(F)F (stereo not given) | -18% | -1% | -28% | -3 | -8 | -13%
O=C(C[n+]1ccccc1)N/N=C/c1ccccc1C(F)(F)F | ? | 1% | 4% | -3 | -8 | 3%
CC1=CC(C)(C)N(C(=O)C(C)N2C(=O)c3ccccc3C2=O)c2c(C)cc(C)cc21 (stereo not given) | · | -12% | 10µM* | -3 | -26 | -23%
CCC(=O)Nc1cccc(-n2nnnc2SCC(=O)c2ccc(C)c(C)c2)c1 | 10% | ? | 9% | 26* | 42* | -4%
O=C(Nc1ncc(Cc2cccc(Cl)c2)s1)C1=NCCN1 | ? | -2% | ? | 11 | -22 | -28%
Cc1cccn2c(=O)nc(SCC(=O)Nc3ccc4c(c3)OCCO4)nc12 | 8% | 4% | ? | · | · | ·
Cc1c(NC(=O)OCCNC(=O)Nc2ccccc2)sc(=S)n1C | 4.7µM* | 3% | 12% | -4 | -13 | -6%
O=C(NC(c1ccc(Cl)cc1)c1c(O)ccc2ccccc12)c1ccccc1 (stereo not given) | 38% | -2% | 12µM* | 33* | -4 | ?
Cc1ccc(C(=O)OCC(=O)N2CCCCCC2)c(O)c1 | 250% | 8% | 375% | · | · | ·
CCCCn1c(N)c(N(CCOC)C(=O)c2cc(-c3ccccc3Cl)nc3ccccc23)c(=O)[nH]c1=O | ? | 1% | ? | · | · | ·
CCC(=O)Nc1ccc(-c2cc3ccccc3oc2=O)cc1 | 16% | -1% | 44% | 38* | 107* | -1%
SMILES | Pf growth 96h | SARS PLpro yeast | Pf growth 48h | Cycloheximide cs | Shiga toxin inh | NS1 function inh
CCC(C)(C)n1nnnc1C(c1cc2cc3c(cc2[nH]c1=O)OCO3)N1CCCCC1 (stereo not given) | 0% | -3% | ? | -3 | 47 | -8%
CN(C)CC[C@@H](C(=O)C(C)(C)C)c1ccccn1 | · | · | · | · | · | -1%
Cc1ccc(CNCC2CCCO2)o1 (stereo not given) | 13µM* | -2% | -3% | -5 | -7 | -3%
CN(C)C=Nc1ccc2nn(-c3ccccc3)nc2c1 | -19% | ? | 205% | 43* | 93* | -14%
CCCCn1c(N)c(N(CC(C)C)C(=O)C2CCN(C(=O)c3ccc(F)cc3)CC2)c(=O)[nH]c1=O | ? | -4% | -4% | 5 | -2 | -4%
COC(=O)C1=C(C)N(Cc2ccccc2)C(=NCc2ccc(OC)cc2)N[C@H]1c1cccc(F)c1 | ? | -2% | ? | -3 | -8 | -6%
COc1ccc(-c2c(-c3ccc(OCC(=O)NN)cc3O)n[nH]c2C(F)(F)F)cc1 | 9.3µM* | 14% | 9.3µM* | -2 | -1 | ?
CC(C)CC(=O)C1=C(O)C(=O)N(Cc2ccccc2)C1c1ccccc1 (stereo not given) | -11% | 4% | 30% | 1 | · | 10%
CC1Sc2ccc(S(=O)(=O)CCC(=O)N3CCc4ccccc43)cc2NC1=O (stereo not given) | 17µM* | -2% | -1% | -12 | -3 | 10%
CCc1ccc(N(CC(=O)NC2CCCC2)C(=O)CCC(=O)Nc2ccccn2)cc1 | 0% | 3% | ? | 3 | -15 | 4%
CCC(=O)C1CCCN(C(=O)c2ccc3nc(-c4cccc(OC)c4)oc3c2)C1 (stereo not given) | ? | -1% | 217% | 45* | 69* | 1%
Cc1ccc(Nc2ncc3c(n2)CC(C)CC3=O)c(C)c1 (stereo not given) | i | 0% | 288% | 39* | 97* | -5%
O=C(Cc1ccc2c(c1)OCCO2)N1CCN(c2ccccc2)CC1 | 15% | 0% | 20% | 10 | 28 | ·
NC(=O)c1ccc(N=Nc2c(O)c3ccccc3[nH]c2=O)cc1 | 1.5µM* | 22% | 2.6µM* | 1 | 4 | -3%
CCN(CC)S(=O)(=O)c1cc(C(=O)Oc2cccc(-c3cnc4ccccc4n3)c2)ccc1Br | · | -4% | 273% | 61* | 65* | 22%
CCSc1ccccc1C(=O)N=C1NC(=O)CC2C(=O)NCCN12 (stereo not given) | 28% | 1% | -9% | -1 | 9 | ·
O=c1[nH]c(C2CCCN(S(=O)(=O)c3ccc(F)cc3)C2)nc2c1nnn2Cc1ccccc1 (stereo not given) | 13%[5.75 µM] | -3% | 13µM* | -1 | -13 | -28%
O=C(NNc1ccccc1[N+](=O)[O-])Nc1ccccc1 | · | -2% | 26% | 15 | -5 | 5%
COc1ccc(OC)c(CCNC(=O)CCc2nnc3ccc(N4CCOCC4)nn23)c1 | ? | 2% | -7% | 12 | -5 | 13%
COc1cccc(-c2nc3ccc(C(=O)N4CCCC(O)C4)cc3o2)c1 (stereo not given) | 10µM* | 1% | 1% | 59* | 112* | -5%
OCCN1CCN(c2nc(N3CCCCC3)nc(N3CCCCC3)n2)CC1 | 60% | -2% | 10µM* | -7 | -7 | -14%
Cc1ccc(NC(=O)COC(=O)c2ccco2)cc1 | 43% | -1% | 28% | 37* | 54* | 1%
CCn1ncc(C(=O)Nc2cccc(Cl)c2)c1C | 295% | -38% | 297% | 67* | 30* | -29%
